FadD28 binding = M. tuberculosis FadD28 bisubstrate binding inhibition | AID 588549 | FadD28 bisubstrate probe binding, fluorescence polarization | hit rate 0.22% among 360,000 | inhibition, % at 12.5 µM; in the data active = inhibition above about 8.5%, passing the limit was not always enough
UGM FP inh = blocks M. tuberculosis UGM enzyme | P9WIQ1 | purified UGM, fluorescence polarization probe displacement | inhibition, % at 10 µM | hit rate 0.06% among 320,000 | AID 504406; in the data active = inhibition above about 10%, passing the limit was not always enough
Mtb FBA inh = inhibits M. tuberculosis FBA enzyme; purified M. tuberculosis FBA, fluorescence read-out; inhibition, % at 1 µM; hit rate 2.3% among 360,000; AID 588726; P9WQA3; in the data active = inhibition above about 27%;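 note: 0% = vehicle and 100% = reference inhibitor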
Target sequence (P9WQA3 whole entry, looked up): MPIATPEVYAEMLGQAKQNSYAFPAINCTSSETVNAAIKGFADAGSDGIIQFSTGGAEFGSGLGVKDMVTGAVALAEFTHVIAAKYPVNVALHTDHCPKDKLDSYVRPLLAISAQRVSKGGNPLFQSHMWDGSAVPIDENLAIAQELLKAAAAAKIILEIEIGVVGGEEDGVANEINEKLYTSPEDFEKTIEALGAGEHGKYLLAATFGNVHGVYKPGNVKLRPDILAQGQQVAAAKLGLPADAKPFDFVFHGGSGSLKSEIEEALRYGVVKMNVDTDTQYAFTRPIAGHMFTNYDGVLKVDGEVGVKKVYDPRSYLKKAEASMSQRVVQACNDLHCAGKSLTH
Rv3671c inh = inhibitors of M. tuberculosis serine protease Rv3671c; inhibition, % at 5.96 µM; hit rate 0.048% among 320,000; AID 2606; in the data active = inhibition above about 38%;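 note: extracellular domain of Rv3671c used as enzyme; 0% = enzyme with DMSO and 100% = no enzyme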
GDH-TPI counter = counter-screen for M. tuberculosis FBA inhibitors: GDH-TPI coupled enzymes; GDH-TPI coupled enzyme counterscreen, NADH absorbance; inhibition, % at 4.8 µM; hit rate 1.2% among 360,000; in the data active = inhibition above about 30%;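 note: 0% = DMSO wells and 100% = wells lacking the enzyme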
Mtb hypoxia rep = reduces hypoxia-regulated biosensor signal in M. tuberculosis | fluorescence inhibition, % (no concentration beside the values) | AID 1159583 | M. tuberculosis hypoxia-regulated fluorescent reporter, fluorescence | hit rate 0.1% among 300,000; in the data active = fluorescence inhibition mostly above about 23%, no sharp cut-off; inactive = mostly below about 17%
An asterisk follows results filed as active; x = no result given; + = active, no number. Compounds with a hit are over-represented: about 3.5% of the library has one in this group of screens.

SMILES	FadD28 binding	UGM FP inh	Mtb FBA inh	Rv3671c inh	GDH-TPI counter	Mtb hypoxia rep
CC(=O)Nc1ccc2c(COC(=O)[C@@H](NS(=O)(=O)c3ccc(C)cc3)C(C)C)cc(=O)oc2c1	-4	1	+	-6	23	-2
Cc1ccc(C(=O)NN2C(=O)C3C4C=CC(C4)[C@@H]3C2=O)cc1 (stereo not given in full)	0	4	4	2	7	4
CCc1c(C)c2cc(Cl)c(O)c(CN(CC)CC)c2oc1=O	-3	0	+	6	13	6
CC(NC(=O)OCc1ccccc1)c1nnc(C(C)NC(=O)OCc2ccccc2)o1 (stereo not given)	x	x	x	x	x	13
COc1ccc(C(C)=NNc2nncc3ccccc23)cc1	x	x	x	x	x	12
O=C1C2C3C=CC(C4CC34)C2C(=O)N1N=Cc1ccc(-c2ccc(F)cc2[N+](=O)[O-])o1 (stereo not given)	x	x	x	x	x	5
CC(C)=CCC[C@](C)(OC1OC(COC2OC(CO)C(O)C(O)C2O)C(O)C(O)C1O)C1CC[C@]2(C)C1C(=O)CC1[C@@]3(C)CCC(OC4OC(CO)C(O)C(O)C4O)C(C)(C)C3CC[C@]12C (stereo not given in full)	x	x	x	x	x	3
O=c1oc2cc(O)ccc2cc1-c1ccccc1	-2	0	+	-7	12	-1
O=C(NCc1ccccc1)c1ccc(Oc2ccc(C(=O)NCc3ccccc3)cc2)cc1	-3	5	-3	-11	-8	-12
Cc1ccc(-c2cn3cccnc3n2)cc1	-4	-1	+	-3	7	15
COc1ccc(-c2oc3cc(O)c(OC)c(O)c3c(=O)c2OC)cc1O	2	x	-3	x	22	x
COc1ccccc1-c1c(C)oc2c(CN3CCOCC3)c(O)ccc2c1=O	-2	-1	+	-5	9	-2
CS(=O)(=O)c1ccc(-c2sc3ccccc3c2C#CCCO)cc1	-4	4	17	-5	32*	5
Cn1cc(C(=O)NN=Cc2ccc([N+](=O)[O-])cc2)c2ccccc21	x	x	x	x	x	-2
CCn1c2ccccc2c2cc(NC(=O)CNCc3ccccc3OC)ccc21	-2	1	0	8	16	-1
Cc1ccc(C2=NNC(c3cccc(F)c3)S2)cc1 (stereo not given)	1	1	4	2	-1	5
CCN1C(=O)[C@@H]2[C@@H](c3ccc(-c4cc(C(C)=O)cs4)cc3)N3CCC[C@@]3(C(=O)OC)[C@@H]2C1=O	-3	x	10	x	36*	x
COc1ccc(S(=O)(=O)Nc2cccc3c2OC(CN(C)S(=O)(=O)c2ccc(Cl)cc2)C(C)CN(C(C)CO)C3=O)cc1 (stereo not given)	x	x	x	x	x	-6
O=C(C=Cc1ccccc1Cl)c1cccnc1	x	x	x	x	x	17
O=C(N/N=C/c1c(O)n(-c2cccc3ccccc23)c(=O)[nH]c1=O)c1ccncc1	-2	-7	2	-26	43*	x
Cc1ccnc(N/C=C(/NC(=O)c2ccccc2)C(=O)NN=Cc2ccc(F)cc2)n1	x	x	x	x	x	2
COc1ccccc1NC(=O)C1CCN(S(=O)(=O)c2cccs2)CC1	1	17*	1	4	8	x
Cc1c(C)c2cc(Cl)c(O)c(CN(C)C)c2oc1=O	-2	1	+	9	15	-7
O=C(O)c1ccc(N/N=C/c2cccc(F)c2)cc1	1	x	-4	2	37*	x
CC(C)(C)OC(=O)CC1CC=CCC(CC(=O)N(CCO)Cc2ccccc2)C(=O)NC(C(C)(C)C)COC1=O (stereo not given)	x	x	x	x	x	10
SMILES	FadD28 binding	UGM FP inh	Mtb FBA inh	Rv3671c inh	GDH-TPI counter	Mtb hypoxia rep
COc1cccc(C(=O)OCC(=O)NCc2ccc3c(c2)OCO3)c1OC	-2	10*	3	0	10	5
O=c1[nH]c(=S)n(-c2ccccc2)c(O)c1/C=N/N1CCCCC1c1cccnc1 (stereo not given)	-1	-1	4	-84	52*	x
N#C/C(=C\c1coc2ccc(O)cc2c1=O)C(=O)Nc1nc2ccccc2s1	29*	-26	16	-7	20	7
Cc1c(Cc2ccccc2)c(=O)oc2cc(OCc3ccc(C(=O)O)cc3)ccc12	-2	-8	17	1	10	12
O=C(N/N=C/c1cc([N+](=O)[O-])ccc1O)c1ccc2c(c1)OCCO2	1	-1	1	10	32*	x
CCN(CC)c1ccc(C(=O)c2ccccc2C(=O)O)c(O)c1	3	1	-6	9	42*	-5
Cc1cc2nc(/C=C/c3cccnc3)[nH]c2cc1C	-6	0	+	x	45*	12
Cc1cccn2c(=O)c3cc(C(=O)N4CCC5(CC4)OCCO5)n(C)c3nc12	-2	0	6	7	4	-90
O=C(O)c1ccc(C=NN2CCN(C3c4ccccc4-c4ccccc43)CC2)cc1	x	x	x	x	x	15
CCN(CC)CCNc1ncnc2c1sc1nc(N3CCOCC3)c3c(c12)CCCC3	0	-2	1	-10	35*	15
O=C(O)Cn1cc(C=c2sc3nc4ccccc4n3c2=O)c2ccccc21	x	x	x	x	x	4
CNc1cncc(-c2ccc(C)cc2)n1	3	x	197*	x	15	x
Cc1ccc(C=NNC(=O)CN(Cc2ccccc2)S(=O)(=O)c2ccc3c(c2)OCCO3)cc1	x	x	x	x	x	-2
N#C/C(=C/Nc1ccccc1C(=O)O)C(N)=O	0	1	-5	0	68*	15
COc1ccccc1Oc1coc2c(CN(C)C)c(O)ccc2c1=O	-3	1	114*	-3	25	7
CCOC(=O)C1C2COc3ccccc3C2N2C(=O)C(C)NC(=O)[C@@]12C (stereo not given in full)	x	x	x	x	x	1
Cc1ccc(CSC2=Nc3ccccc3C3=NC(=O)CN23)cc1	-2	-1	6	-2	6	12
Brc1ccc(C=NNc2nc3ccccc3o2)cc1	x	x	x	x	x	1
O=C1/C(=C/C=C/c2ccco2)SC(=S)N1c1ccc(O)cc1	18*	-1	1	15	2	6
C(=NNc1ncnc2ccccc12)c1ccccc1	x	x	x	x	x	14
COc1ccc(C2CC=C(C(=O)O)C(c3ccc(F)cc3)N2S(=O)(=O)c2ccc(C)cc2)cc1OC (stereo not given)	x	x	x	x	x	8
COC(=O)Nc1nnc(-c2ccccc2Cl)s1	-4	-1	48*	2	2	x
Cc1ccc2[nH]cc(C(=O)NCc3cccs3)c(=O)c2c1	-6	2	0	2	-4	6
COc1cc(OC)cc(-c2c(-c3ccc(F)cc3)c3cc(-c4ccc(OC)nc4)ccc3n2C)c1	-1	0	5	-4	4	4
COc1ccc(N2CCN(C(=O)C3CCN(S(=O)(=O)c4c(C)noc4/C=C/N(C)C)CC3)CC2)cc1	0	-7	-1	-4	44*	2
Cc1ccsc1/C=N\NC(=O)c1ccc2c(c1)OCO2	-1	1	0	-6	40*	x
COc1ccc(/C=N/NC(=O)c2ccc3c(c2)OCO3)c(C(=O)O)c1OC	-2	1	1	1	33*	x
Cc1ccccc1OCc1nc2ccccc2c(=O)n1N=Cc1ccco1	x	x	x	x	x	6
CCn1cc(/C=C(\NC(=O)c2ccccc2F)C(=O)NCCN2CCOCC2)c2ccccc21	-3	1	-6	-6	33*	11

Bioassay records: PubChem BioAssay, several laboratories
